Screens: PubChem BioAssay, National Center for Advancing Translational Sciences (NCATS)
ATXN2 expr inh: reduces ATXN2 reporter expression in HEK-293 cells; HEK-293 ATXN2-luciferase reporter, luminescence, 24 h; Potency, µM (titrated, usually from 57 µM), without a hit: top-dose activity change, negative = inhibition, most hits filed as inhibitors; 0.72% of 360,000 active; AID 1745845; further: potency means the concentration at half of the fitted maximal effect; on the % scale 0 is the no-effect control and ±100 the full control effect; nearly all actives have a fitted effect of over 55% in size
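ATXN2-luciferase reporter cells (luciferase flanked by upstream and downstream ATXN2 gene portions) were treated 24 h at 37 °C with compounds at up to 57 uM. SteadyGlo luminescence gave expression; GF-AFC fluorescence gave viability.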
ATXN viability: reduces viability in counter-screen for ATXN expression inhibitors | Potency, µM (series often up to 56.7 µM), actives largely listed as cytotoxic | 0.49% of 400,000 active | S2 cells (HEK-293 line with an ATXN2-luciferase reporter) viability, CellTiter-Fluor protease fluorescence, 24 h; further: potency means the concentration at half of the fitted maximal effect; nearly all actives have a fitted effect of over 40% in size
HTT aggregate: mutant huntingtin aggregation inhibition; PC12 HttQ103-GFP aggregates, Acumen cytometry, 40 h; Potency, µM (doses to about 46.1 µM), for inactives: at the highest dose activity change, negative = inhibition, usual class: inhibitors; 1.1% of 220,000 active; AID 1688; further: potency means the concentration at half of the fitted maximal effect; on the % scale 0 is the no-effect control and ±100 the full control effect; nearly all actives have a fitted effect of over 60% in size
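Aggregates are detected as GFP objects 1–25 µm with signal 6 STDEV over background in lysates of induced PC12 cells. These carry Huntingtin exon 1 with 103 glutamines fused to GFP under an ecdysone promoter; compounds titrated.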
TGFb inhibitor: inhibitors of TGF-b signaling. HepG2 CAGA-GFP TGF-b/SMAD3 reporter, GFP fluorescence, 18 h; TGF-beta stimulated, 500 pg/mL final. Potency, µM (highest dose often 46.1 µM), without a hit: at the top dose activity, negative = inhibition, actives largely listed as inhibitors. 1.2% of 410,000 active. AID 588855; further: potency means the concentration at half of the fitted maximal effect; on the % scale 0 is the no-effect control and ±100 the full control effect; nearly all actives have a fitted effect of over 65% in size
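Inhibition of TGF-beta-driven CAGA-GFP reporter expression in HEPG2 cells is measured by cellular GFP fluorescence after 18 h stimulation with 500 pg/mL recombinant TGF-beta in 1% FBS medium at 37 degrees C.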
HTT ATP protect: Huntington cell model cytoprotection by ATP luminescence; PC12 HTT-Q103 induced, cytoprotection, ATP luminescence, 40 h; Potency, µM (top dose mostly 56.4 µM), for the others: cytoprotection (ATP increase), usual class: activators; 0.14% of 230,000 active; further: potency means the concentration at half of the fitted maximal effect; % of control where 0% means no effect; nearly all actives have a fitted effect of over 45% in size
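Quantitative HTS on tebufenozide-induced (100 nM) PC12 cells expressing HTTQ103 exon 1–GFP; compounds tested as a concentration series; survival measured via cellular ATP.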
HepG2 tox: HepG2 cytotoxicity, counter-screen for TGF-b inhibitors. HepG2 CAGA-GFP viability, ATP luminescence, 18 h. Potency, µM (series often up to 46.1 µM), for the others: at the highest dose activity change, negative = cytotoxicity, most hits filed as cytotoxic. 0.76% of 410,000 active; further: potency means the concentration at half of the fitted maximal effect
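CellTiter-Glo luminescence gave cytotoxicity after 18 hours at 37 degrees C. The cells were HepG2 CAGA-GFP in 1% FBS DMEM, stimulated with 500 pg/mL TGF-beta after compound addition. %Activity was normalised to no-cell wells (complete cell-killing) and DMSO (no toxicity), and curves were fitted and classified.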
SKNSH spheroid: reduced viability of SK-N-SH 3D spheroids, orthogonal test. shares compounds with ATXN2 expr inh. AID 1347135. 70% of 65 active. SK-N-SH 3D spheroid viability, PI/Hoechst imaging, 72 h. Potency, µM (series often up to 30.7 µM), most hits filed as inhibitors
SJ-GBM2 3D tox: lowers viability of SJ-GBM2 3D spheroids; shares compounds with ATXN2 expr inh; SJ-GBM2 3D spheroid viability, PI/Hoechst imaging, 72 h; Potency, µM (highest dose often 30.7 µM), usual class: inhibitors; 80% of 65 active; AID 1347136
Daoy 3D tox: kills Daoy spheroids in orthogonal 3D test. shares compounds with ATXN2 expr inh. Daoy 3D spheroid viability, PI/Hoechst imaging, 72 h. Potency, µM (series often up to 30.7 µM), hits mostly inhibitors. 50% of 65 active. AID 1347137
TC32 3D caspase: activates caspase in TC32 3D spheroids; TC32 3D spheroids, caspase-3/7 fluorescence imaging, 24 h; 30% of 65 active; AID 1347138; Potency, µM (titrated, usually from 30.7 µM), hits mostly inhibitors; shares compounds with ATXN2 expr inh
TC32 spheroid: TC32 3D spheroid viability loss; shares compounds with ATXN2 expr inh; TC32 3D spheroid viability, PI/Hoechst imaging, 72 h; Potency, µM (highest dose often 30.7 µM), usual class: inhibitors; 60% of 65 active; AID 1347139
MG63 spheroid: reduced viability of MG-63 (6-TG R) 3D spheroids, orthogonal test; shares compounds with ATXN2 expr inh; Potency, µM (titrated, usually from 30.7 µM), usual class: inhibitors; 50% of 65 active; MG-63 (6-TG R) 3D spheroid viability, PI/Hoechst imaging, 72 h; AID 1347140
RD spheroid: kills RD rhabdomyosarcoma spheroids in orthogonal 3D test; shares compounds with ATXN2 expr inh; RD rhabdomyosarcoma 3D spheroid viability, PI/Hoechst imaging, 72 h; Potency, µM (series often up to 30.7 µM), actives largely listed as inhibitors; 50% of 65 active; AID 1347141
* marks the source's active call; other numbers are inactive results; i = inactive; ? = inconclusive; . = no result shown; [ ] = remark or other dose. A selection: hits, their analogues and other compounds. The true share with any hit is near 2.8%. The call rests on the fitted dose curve; in most records, active means well fitted curve in the direction sought with a large enough effect; inconclusive means small, poorly fitted or top-dose-only effect, or another doubt; inactive means no such curve, though single readings can be large; an effect the other way counts as inactive or inconclusive.

SMILES | ATXN2 expr inh | ATXN viability | HTT aggregate | TGFb inhibitor | HTT ATP protect | HepG2 tox | SKNSH spheroid | SJ-GBM2 3D tox | Daoy 3D tox | TC32 3D caspase | TC32 spheroid | MG63 spheroid | RD spheroid
CCCC[C@@H]1CCCO[C@@](C(=O)NCc2ccccc2)(C(F)(F)F)C1 | . | . | . | -13% | . | -15% | . | . | . | . | . | . | .
C[C@]1(c2nc3c(C(N)=O)cccc3[nH]2)CCCN1 | 12% | . | . | . | . | . | 4.6µM* | 4.1µM* | ? | i | ? | ? | i
COC(=O)Nc1nc2ccc(C(=O)c3ccc(F)cc3)cc2[nH]1 | -10% | . | . | . | . | . | 1µM* | 0.91µM* | ? | ? | 2µM* | ? | ?
Cc1cc(C)c(C(=O)Nc2ccc3c(c2)OCCO3)c(C)c1 | . | i | . | -1% | . | 13% | . | . | . | . | . | . | .
O=c1[nH]c2ccc(Cl)cc2c(-c2ccccc2)c1SC(=S)N1CCCCC1 | -4% | i | ? | -5% | -9% | -3% | . | . | . | . | . | . | .
O=C1C(Cl)=C(NCCN2CCOCC2)C(=O)c2ncccc21 | 9.7µM* | . | . | . | -90% | . | 3.2µM* | 4.6µM* | 6.4µM* | i | 11µM* | 5.1µM* | 11µM*
Cc1ccc(S(=O)(=O)n2cc(-c3ccccc3)c(N)n2)cc1 | -5% | i | -24% | -21% | 4% | 10% | . | . | . | . | . | . | .
COc1cccc2c1OCC(C(=O)O)C2 (stereo unspecified) | -25%[11.3 µM] | i | 9%[9.22 µM] | -13% | 9%[10 µM] | -7% | . | . | . | . | . | . | .
N[C@H](CCC(=O)NCS(=O)(=O)O)C(=O)O | . | . | . | . | 9%[1.9 µM] | . | . | . | . | . | . | . | .
CCOc1cc(N2CCC(O)CC2)ccc1Nc1ncc2c(n1)N(C)c1ccccc1C(=O)N2C | 64% | . | . | . | . | . | ? | i | i | i | i | i | ?
CC(C)(C)NC(=O)[C@H]1CN(Cc2cccnc2)CCN1C[C@@H](O)C[C@@H](Cc1ccccc1)C(=O)N[C@H]1c2ccccc2C[C@H]1O | ? | . | 16% | . | -117% | . | i | i | i | i | i | i | i
COc1cc(C(C)=O)ccc1OCCCN1CCC(c2noc3cc(F)ccc23)CC1 | 7% | i | . | . | . | . | ? | 4.1µM* | 16µM* | i | i | 13µM* | 14µM*
CC(C)C[C@H](NC(=O)[C@H](Cc1ccccc1)NC(=O)c1cnccn1)B(O)O | 0.027µM* | 50µM* | . | . | . | . | 0.01µM* | 0.016µM* | 0.032µM* | 0.18µM* | 0.018µM* | 0.081µM* | 0.011µM*
CCOc1cc(C2C(C#N)=C(N)OC(C)=C2C(C)=O)cc(Br)c1O (stereo unspecified) | 1% | i | -16% | ? | 6% | -5% | . | . | . | . | . | . | .
CC(=O)OCC(=O)[C@@]12N=C(C)O[C@@H]1C[C@H]1[C@@H]3CCC4=CC(=O)C=C[C@]4(C)[C@H]3[C@@H](O)C[C@@]12C | -6% | i | . | . | . | . | i | ? | i | i | i | i | i
CCC1(c2ccccc2)SC(=O)NC1=O (stereo unspecified) | -14% | i | . | -5% | . | -11% | . | . | . | . | . | . | .
